We go through 44 compounds from PubChem BioAssay AID1259415 (National Center for Advancing Translational Sciences (NCATS), 2018).

About 18,000 (4.4%) of roughly 410,000 compounds were called active. Inconclusive results (about 7%) are left out. No stated cut-off is given here; in the data, active means activity change below about -60%; inconclusive means no clear call, values can overlap the other calls; inactive means above about -39%. Many of the other results were omitted from the sample, so actives are more common in it than they were.
On the % scale 0 is the no-effect control and ±100 the full control effect.

A short description of the experiment: qHTS Assay for inhibitors of the human cytomegalovirus (HCMV). To be noted: HFF cells, HCMV-luciferase reporter, 72 h; at 57.5 µM; stronger effect = lower value. A digest of the protocol: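 Two compound doses tested in HFFs infected with HCMV-luciferase, MOI 1 PFU/cell, 72 h at 37C. Lysate luminescence read with OneGlo; data normalized against buffer-only and 10uM Salinomycin inhibitor controls.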
On the technique in general: Quantitative high-throughput screening tests each substance at several concentrations.
In the case of `Cc1nn(CCOc2ccccc2)c(=O)n1-c1ccccc1F`, the activity change, negative = inhibition is 69.3% (inactive).

Take `NS(=O)(=O)c1ccc(NC(=O)COC(=O)C2(c3ccc(F)cc3)CCCC2)cc1`: the activity change, negative = inhibition is -61.5% (active). Turning to `CCOc1cc(-c2nnc(SCC(=O)NC3CCCCC3)nc2-c2ccc(OC)c(OCC)c2)ccc1OC`, the activity change, negative = inhibition was 8.79% (inactive). Consider `Cc1cc2nnc(SCC(=O)N3CCN(c4ccccc4)CC3)n2c(N)n1`, for which the activity change, negative = inhibition was 2.88% (inactive).

Take `CC(CCCc1ccccc1)NC(=O)c1nn(-c2ccc(Cl)cc2)nc1CO` (centres undefined): the activity change, negative = inhibition is -5.56% (inactive). With `CCOC(=O)c1ccccc1NC(=O)c1sc2nc(-c3ccc(F)cc3)cn2c1C`, the activity change, negative = inhibition is -4.65% (inactive). Regarding `COc1cc(OC)c(NC(=O)Cc2ccc(-n3c(C)nc4cccnc43)cc2)cc1Cl`, the activity change, negative = inhibition was 0% (inactive). Turning to `OCc1cnc(SCc2ccc(F)cc2)n1Cc1ccc(F)cc1`, the activity change, negative = inhibition is -26.3% (inactive). As to `COc1cc(C2C(C(=O)OCCC#N)=C(C)NC3=C2S(=O)(=O)c2ccccc23)cc(OC)c1OC` (centres undefined), the activity change, negative = inhibition is 2.51% (inactive). Take `COc1cc(Cl)c(NC(=O)C(NS(=O)(=O)c2cccs2)C(C)C)c(OC)c1` (centres undefined): the activity change, negative = inhibition is -10.2% (inactive). Consider `O=C(Nc1ccc(OC(F)(F)F)cc1)c1cc2c(=O)n3ccccc3nc2s1`, for which the activity change, negative = inhibition is -5.91% (inactive).

Regarding `CCOC(=O)C(C)Sc1nnc(CSc2nc3nc(C)cc(C)n3n2)o1` (centres undefined), the activity change, negative = inhibition was -27.1% (inactive). With `Nc1nc(NCC2CCCO2)nc(Nc2ccccc2F)c1[N+](=O)[O-]` (centres undefined), the activity change, negative = inhibition is -34.2% (inactive). For the compound `COc1ccc(C2=NC3(CCCCC3)N(CC(=O)Nc3ccc(C(C)C)cc3)C2=O)cc1`, the activity change, negative = inhibition was -14.7% (inactive). In the case of `O=C(Nc1ccc(S(=O)(=O)N2CCOCC2)cc1)C1CCN(S(=O)(=O)c2ccc(Cl)cc2)CC1` it was -78.5% (active); in that of `COCC(C)n1c(SCC(=O)NC2CCCCC2C)nc2ccccc2c1=O` (centres undefined), -19.2% (inactive). For the compound `Cc1nc(CNS(=O)(=O)c2ccc(Oc3ccccc3)cc2)cs1`, the activity change, negative = inhibition was -90.1% (active). In the case of `COC(=O)C1=C(C)N(C(C)c2ccccc2)C(=O)/C1=C\c1ccco1` (centres undefined) it was 29.2% (inactive); in that of `CC(C)=C1N(S(=O)(=O)C(F)(F)F)CCC12CN(C)c1ccccc12` (centres undefined), -18.4% (inactive); in that of `Cc1ccc2[nH]c3c(=O)n(CC(=O)NC(C)C)ncc3c2c1`, 5.38% (inactive). Regarding `CSc1ccc(CCNC(=O)c2ccc3c(c2)nc2n3CCOC2)cc1`, the activity change, negative = inhibition was 11.7% (inactive). For `O=C1C=C(c2ccnc3cc(Cl)ccc23)C[C@@H](c2ccc3c(c2)OCO3)C1`, the activity change, negative = inhibition was -66.7% (active).

For `Cc1ccc(Nc2nc(CSc3nnc(-c4ccncc4)n3-c3ccccc3C)cs2)cc1`, the activity change, negative = inhibition was -86.5% (active). `COc1ccc(-n2c(C)nc3c(cnn3-c3ccc(F)cc3)c2=O)cc1`: the activity change, negative = inhibition was -33.7% (inactive). `O=C(Nc1c(Cl)c(C2CC2)nn1-c1ccccc1)C(Cl)(Cl)Cl`: the activity change, negative = inhibition is 12.3% (inactive).

For the compound `O=C(N/N=C/c1c(O)n(C2CC2)c(=S)[nH]c1=O)c1ccccc1`, the activity change, negative = inhibition is -8.42% (inactive). Consider `CCC/C(=N\O)c1c[nH]c2ccccc12`, for which the activity change, negative = inhibition is 26.6% (inactive). Then `CSc1ccc(CCNC(=O)c2cnn(-c3ccccc3)c2-n2cccc2)cc1`, with -13.5% (inactive); and `COc1ccc(CCNC(=O)C(=O)NCc2ccccc2C)cc1OC`, with -36% (inactive); and `CCOC(=O)c1c(CC(C)C)csc1/N=C/C1=C(O)CCCC1=O`, with -98.2% (active). Regarding `CCC(=O)N1CCc2cc(S(=O)(=O)NC(C(=O)Nc3ccc(C(C)=O)cc3)C(C)C)ccc21` (centres undefined), the activity change, negative = inhibition was 7.35% (inactive). For the compound `COc1ccccc1CNc1nc(Nc2ccccc2Cl)c2sccc2n1`, the activity change, negative = inhibition is -67.2% (active). As to `CCOC(=O)c1c(CN(C)C)n(-c2ccccc2)c2cc(Br)c(O)cc12`, the activity change, negative = inhibition is -35% (inactive). In the case of `Cn1c(=O)oc2cc(S(=O)(=O)CCC(=O)NCCc3ccc(Cl)cc3)ccc21` it was 11.3% (inactive); in that of `Cc1cc(C)n2nc(CNS(=O)(=O)c3c(F)c(F)c(F)c(F)c3F)nc2n1`, 0% (inactive); in that of `CC(=O)c1ccc(NC(=O)CSc2nnc(NC(=O)Nc3ccccc3)s2)cc1`, 103% (inactive). In the case of `COc1ccc(-c2nc3c(c(SCC(=O)Nc4ccc(C(=O)O)cc4)n2)Cc2ccccc2O3)cc1`, the activity change, negative = inhibition is 42.3% (inactive). Consider `Cc1ccc(C2NC(C(=O)O)CS2)cc1` (centres undefined), for which the activity change, negative = inhibition was -64.5% (active).

As for `Cc1ccc(S(=O)(=O)n2nc(-c3ccc(Cl)cc3)nc2NCc2ccccc2)cc1`, the activity change, negative = inhibition was 8.1% (inactive). In the case of `CCCCN1CCNC1=S` it was 47% (inactive). As to `CCc1ccc(OCC(=O)N2CCN(CC(=O)Nc3ccccc3Cl)CC2)cc1`, the activity change, negative = inhibition is 11.8% (inactive). With `O=C(NC1CC(=O)N(c2ccc(F)cc2)C1)c1cccs1` (centres undefined), the activity change, negative = inhibition is 70.7% (inactive). Take `COC(=O)c1cc(S(=O)(=O)N2CCN(c3cc(C)ccc3C)CC2)c[nH]1`: the activity change, negative = inhibition was 9.83% (inactive). `COc1ccc(C(=O)NC2CC(C)(C)NC(C)(C)C2)cc1OC`: the activity change, negative = inhibition was 7.69% (inactive).
